From PubChem BioAssay (NCI)
Several values for one entry are separate records, joined by “and”; a condition that tells them apart may be missing. Equal values may be shown once. Compounds without any hit were thinned out: in the full panel of roughly 79,000, 15% have a hit. Activity calls are given as the source filed them. Rule as the data show it: active = growth inhibition above about 70%; inactive = the rest.

Experiments:
[1] = NCI Yeast Anticancer Drug Screen. Data for the wt1 strain (AID 149);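 also: 0% = growth of vehicle-treated wt1 cultures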; conditions: S. cerevisiae wt1 strain (SPY 50644) growth inhibition, active compounds read high
Method in brief: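 Each compound is tested on wt1 yeast and the loss of growth versus vehicle gives the inhibition value.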

[2] = NCI Yeast Anticancer Drug Screen. Data for the rad50EPP+ strain (AID 151);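 also: 0% = growth of vehicle-treated control cultures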; conditions: S. cerevisiae rad50 mutant strain, active compounds read high
Method in brief: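 Read-out is yeast growth inhibition relative to vehicle; cells used were the rad50EPP+ strain.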

[3] = NCI Yeast Anticancer Drug Screen. Data for the mgt1 strain (AID 153); conditions: S. cerevisiae mgt1 mutant growth inhibition, active compounds read high
Method in brief: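 Measured: inhibition of mgt1 yeast growth by compound, normalized to vehicle-treated cultures.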

[4] = NCI Yeast Anticancer Drug Screen. Data for the rad50 strain (AID 155);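 also: 0% = growth of vehicle-only cultures of the same strain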; conditions: S. cerevisiae rad50 strain growth inhibition, active compounds read high
Method in brief: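 Vehicle-treated cultures provide the reference for the growth inhibition reported for compound-exposed, repair-deficient yeast.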

[5] = NCI Yeast Anticancer Drug Screen. Data for the mec2-1 strain (AID 157); conditions: S. cerevisiae mec2-1 strain, active compounds read high
Method in brief: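 Using mec2-1 yeast: add compound, measure growth, express inhibition versus vehicle-treated cultures.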

[6] = NCI Yeast Anticancer Drug Screen. Data for the rad14 strain (AID 159);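 also: 0% = growth of vehicle-treated control cultures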; conditions: S. cerevisiae rad14 strain growth inhibition, active compounds read high
Method in brief: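 Inhibition of growth is reported for a repair-deficient yeast mutant following compound treatment, calculated relative to cultures that received vehicle.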

[7] = NCI Yeast Anticancer Drug Screen. Data for the sgs1 mgt1 strain (AID 161);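 also: 0% = growth of cultures given vehicle only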; conditions: S. cerevisiae sgs1 mgt1 strain, active compounds read high
Method in brief: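 Percent growth inhibition was derived by comparing compound-exposed mutant yeast with vehicle-exposed cultures. The strain carries alterations in DNA damage repair.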

[8] = NCI Yeast Anticancer Drug Screen. Data for the CLN2oe strain (AID 163);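 also: 0% = growth of vehicle-only control cultures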; conditions: S. cerevisiae CLN2oe strain, active compounds read high
Method in brief: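 Whole-cell yeast growth assay. A strain engineered for altered cell-cycle control received compound, and inhibition relative to vehicle-treated cultures was recorded.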

[9] = NCI Yeast Anticancer Drug Screen. Data for the cln2 rad14 strain (AID 165);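 also: 0% = growth equal to vehicle treated cultures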; conditions: S. cerevisiae cln2 rad14 strain, active compounds read high
Method in brief: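 Yeast strain cln2 rad14, bearing defects in cell cycle control and DNA repair, serves as the test system; values reflect growth inhibition compared with vehicle.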

[10] = NCI Yeast Anticancer Drug Screen. Data for the bub3 strain (AID 167); conditions: S. cerevisiae bub3 mutant strain, active compounds read high
Method in brief: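 Mutant yeast screening strain plus compound; vehicle-treated cultures serve as the 0% inhibition reference.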

[11] = NCI Yeast Anticancer Drug Screen. Data for the wt2 strain (AID 169); conditions: S. cerevisiae wt2 strain growth inhibition, active compounds read high
Method in brief: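 Treated yeast vs. vehicle-treated yeast: growth inhibition determined.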

[12] = NCI Yeast Anticancer Drug Screen. Data for the mlh1 strain (AID 171);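 also: 0% = growth of vehicle-treated control cultures of the same strain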; conditions: S. cerevisiae mlh1 strain growth inhibition, active compounds read high
Method in brief: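 A yeast strain with a defined genetic lesion serves as the test organism. Cultures receive compound or vehicle, and growth is measured.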

[13] = NCI Yeast Anticancer Drug Screen. Data for the sgs1 strain (AID 173);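 also: 0% = growth of vehicle-only control cultures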; conditions: S. cerevisiae sgs1 mutant, active compounds read high
Method in brief: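 A genetically defined yeast mutant is incubated with the test compound, and its growth is compared to that of the same strain given vehicle.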

[14] = NCI Yeast Anticancer Drug Screen. Data for the mlh1 rad18 strain (AID 175); conditions: S. cerevisiae mlh1 rad18 strain growth inhibition, active compounds read high
Method in brief: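 Steps: expose repair-defective yeast to compound; measure growth; express inhibition against vehicle-treated controls.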

[15] = NCI Yeast Anticancer Drug Screen. Data for the rad18 strain (AID 177); conditions: S. cerevisiae rad18 mutant growth inhibition, active compounds read high
Method in brief: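 Measured value is growth inhibition of a yeast strain bearing a DNA repair alteration, referenced to vehicle-treated cells.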

[16] = at 5.0 µM (retest, dose inferred, filed as 0.5)
[17] = at 50.0 µM (retest, dose inferred, filed as 5.0)

Measured: growth inhibition

c1ccc2c(c1)Cn1c-2nc2ccccc21
active: [1]; at 100.0 µM 94% | [2]; at 100.0 µM 95% | [3]; at 33.0 µM 74% | [3]; at 100.0 µM 98% | [4]; at 33.0 µM 75% | [4]; [17] 74% | [4]; at 50.0 µM 84.3% | [4]; at 100.0 µM 96% | [5]; [16] 73% | [5]; [17] 85% | [5]; at 100.0 µM 98% | [6]; at 100.0 µM 97% | [7]; [17] 84% | [8]; at 100.0 µM 96% | [9]; [17] 87% | [10]; [17] 86% | [10]; at 100.0 µM 97% | [11]; at 100.0 µM 94% | [12]; at 100.0 µM 96% | [13]; at 100.0 µM 92% | [14]; [17] 78% | [14]; at 50.0 µM 83.4% | [15]; at 100.0 µM 95%
inactive: [1]; at 1.2 µM -27% | [1]; at 3.7 µM -21% | [1]; at 11.0 µM -28% | [1]; at 33.0 µM 5% | [2]; at 1.2 µM 2% | [2]; at 3.7 µM -4% | [2]; at 11.0 µM 8% | [2]; at 33.0 µM 62% | [3]; at 1.2 µM 15% | [3]; at 3.7 µM 3% | [3]; at 11.0 µM 30% | [4]; at 1.2 µM -9% | [4]; at 3.7 µM 1% | [4]; [16] 49% | [4]; at 11.0 µM 24% | [5]; at 1.2 µM 9% | [5]; at 3.7 µM 7% | [5]; at 11.0 µM 13% | [5]; at 33.0 µM 53% | [5]; at 50.0 µM 69.5% | [6]; at 1.2 µM -19% | [6]; at 3.7 µM -17% | [6]; at 11.0 µM -12% | [6]; at 33.0 µM 33% | [7]; [16] -27% | [8]; at 1.2 µM -18% | [8]; at 3.7 µM 0% | [8]; at 11.0 µM -23% | [8]; at 33.0 µM 18% | [9]; [16] 54% | [10]; at 1.2 µM -11% | [10]; at 3.7 µM -5% | [10]; [16] 27% | [10]; at 11.0 µM 3% | [10]; at 33.0 µM 68% | [11]; at 1.2 µM -24% | [11]; at 3.7 µM -5% | [11]; at 11.0 µM -4% | [11]; at 33.0 µM 34% | [12]; at 1.2 µM -31% | [12]; at 3.7 µM -8% | [12]; at 11.0 µM 2% | [12]; at 33.0 µM 36% | [13]; at 1.2 µM -7% | [13]; at 3.7 µM -21% | [13]; at 11.0 µM -21% | [13]; at 33.0 µM 31% | [14]; [16] 50% | [15]; at 1.2 µM -7% | [15]; at 3.7 µM -4% | [15]; at 11.0 µM -1% | [15]; at 33.0 µM 25%

CC(=O)C1=C(O)C2(C)c3c(O)c(C)c(O)c(C(C)=O)c3OC2(Sc2ccccc2)CC1=O (stereo not given)
inactive: [1]; at 1.2 µM 21% | [1]; at 3.7 µM 51% | [1]; at 11.0 µM 55% | [1]; at 33.0 µM 66% | [2]; at 1.2 µM 23% | [2]; at 3.7 µM 18% | [2]; at 11.0 µM 30% | [2]; at 33.0 µM 33% | [2]; at 100.0 µM 52% | [4]; at 1.2 µM 20% | [4]; at 3.7 µM 20% | [4]; [16] -15% | [4]; at 11.0 µM 36% | [4]; at 33.0 µM 53% | [4]; at 50.0 µM 63% and 7.1% | [5]; at 1.2 µM 4% | [5]; at 3.7 µM 24% | [5]; [16] 22% | [5]; at 11.0 µM 43% | [5]; at 33.0 µM 54% | [5]; at 50.0 µM 68.6% and -7.9% | [6]; at 1.2 µM 0% | [6]; at 3.7 µM 5% | [6]; at 11.0 µM 17% | [6]; at 33.0 µM 30% | [7]; [16] 9% | [7]; at 50.0 µM 48.1% and 0.4% | [8]; at 1.2 µM -1% | [8]; at 3.7 µM 34% | [8]; at 11.0 µM 44% | [8]; at 33.0 µM 52% | [9]; [16] 50% | [9]; at 50.0 µM 68.8% and 4.6% | [10]; at 1.2 µM 12% | [10]; at 3.7 µM 40% | [10]; [16] 36% | [10]; at 11.0 µM 42% | [10]; at 33.0 µM 51% | [10]; at 50.0 µM 59.5% and -0.65% | [11]; at 1.2 µM 10% | [11]; at 3.7 µM 34% | [11]; at 11.0 µM 41% | [11]; at 33.0 µM 54% | [12]; at 1.2 µM 3% | [12]; at 3.7 µM 23% | [12]; at 11.0 µM 25% | [12]; at 33.0 µM 38%
active: [1]; at 100.0 µM 89% | [4]; [17] 85% | [4]; at 100.0 µM 83% | [5]; [17] 93% | [5]; at 100.0 µM 84% | [6]; at 100.0 µM 85% | [7]; [17] 91% | [8]; at 100.0 µM 85% | [9]; [17] 94% | [10]; [17] 91% | [10]; at 100.0 µM 86% | [11]; at 100.0 µM 89% | [12]; at 100.0 µM 83%
